This is part of a sample that, as a whole, favours compounds with a hit. Of some 83,000 tested, about 20% had one in any assay.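 Method: cells in 96-well plates; compound added at one concentration; 48 h incubation; percent growth measured; values under 10 scored active.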 Values without a mark were called inactive. Calls of active or inactive are those of the source.
These compounds were tested on SK-MEL-2 melanoma (assay: NCI-60 one-dose screen, 48 h (100 = growth as untreated, 0 = no growth, -100 = all killed)). Conditions: 10 µM unless noted.
Method: Growth inhibition of the SK-MEL-2 human tumor cell line is measured as a screen for anti-cancer activity. Cells are grown in 96 well plates and exposed to the test compound for 48 hours. Compounds are tested at a single concentration, which is 10^-5 M for most compounds. The reported endpoint is percent growth (GI% or GIPRCNT), where numbers from 0 - 100% represent growth inhibition, and numbers from -100% - 0 represent cell death. For example, a value of 40 represents 60% growth inhibition. A value of 0 means no net growth occurred over the course of the experiment. A value of -40 indicates 40% of cells at the beginning of the experiment died by the end of the experiment. A value of -100 means all cells are dead at the end of the experiment.
NCI-60 Human Tumor Cell Lines Screen was performed using the standard one-dose NCI protocol, which is described in more detail at https://dtp.cancer.gov/discovery_development/nci-60/default.htm.
Compounds with GIPRCNT values below 10 were considered active. Activity score was based on GIPRCNT using the following formula: […]
Score is 0 for GIPRCNT values of 100 or above, 50 for GIPRCNT values of 0, and 100 for GIPRCNT values of -100.
C[C@H]1[C@H]2[C@H]3CC[C@@H]4[C@@]5(C)C/C(=C/c6ccco6)C(=O)C(C)(C)[C@@H]5CC[C@@]4(C)[C@]3(C)CC[C@]23CO[C@]1(C)[C@@H](C(=O)/C=C\c1ccco1)C3 gave a growth of 65.6%. O=S(=O)(O)c1ccc(N/N=C/c2ccccc2Cl)cc1 was tested, and the growth was 102%. In the case of COC(=O)[C@]12CC[C@@H](C)[C@H](C)[C@@H]1C1=CC[C@@H]3[C@@]4(C)C(C=O)=C[C@@](C)(COS(C)(=O)=O)[C@@H]4C(=O)C[C@@]3(C)[C@]1(C)CC2, the growth is reported as 66.9%. Work on COc1ccc2c(c1)CCCN2c1c2ccccc2nc2ccccc12 yielded a growth of 35.4%. COC(=O)[C@]12CC[C@@H](C)[C@H](C)[C@@H]1C1=CC[C@@H]3[C@@]4(C)C(C=O)=C[C@@](C)(COC(=O)c5ccco5)C4=CC[C@@]3(C)[C@]1(C)CC2 was tested, and the growth was -42.1% (active). NNC(=O)c1nc(N)n(-c2ccc(S(N)(=O)=O)cc2)n1 was tested, and the growth was 107%. NC1=NCc2nc3ccccc3c(=O)n2C1 showed a growth of 92.8%. With N#Cc1c(-c2cccc(Cl)c2)cc(-c2cccc(F)c2)[nH]c1=O the growth was 102%. In the case of Cc1cc(NCc2cc(Nc3ccnc4cc(Cl)ccc34)ccc2F)nc(N2CCOCC2)n1, the growth is reported as 84.6%. O=[N+]([O-])c1ccc(C2CC(c3ccccc3)=Nc3ccccc3S2)cc1 (stereo not given) gave a growth of 107%. C[C@]12CC[C@@H]3c4cc(OC(F)F)c(O)cc4CC[C@H]3[C@@H]1CC[C@@H]2OS(N)(=O)=O showed a growth of 42.1%. With COc1ccc(-c2nc3c(c(=O)n2C(C)=O)C(c2ccc(Cl)cc2)c2sc4c(Cl)cccc4c2O3)cc1 (stereo not given) the growth was -11.5% (active). For O=c1c2cc(F)ccc2sc2c(NCCCN3CCCC3)nc3ccccc3c12, the growth was 85.4%. Cn1cc(-c2csc(-c3cccc(F)c3)n2)c2cccnc21 was tested, and the growth was -51.7% [100 µM] (active). O=C(NCCCNc1cc(-c2cn(-c3ccccc3)nc2-c2cccc(O)c2)ccn1)c1ccccc1 gave a growth of 26.8%. Compound COc1cccc(-c2nc3sccn3c2-c2ccnc(NCCNS(=O)(=O)c3ccc(C(F)(F)F)cc3)c2)c1 has a growth of 47.5%. COc1cc(N=Nc2ccc(N)cc2)c(OC)cc1N=Nc1ccccc1.[Cl][Zn][Cl] was tested, and the growth was 112%. In the case of CN1CCN(CC(=O)Nc2nc(-c3cccc(NS(=O)(=O)c4cccc5c(N(C)C)cccc45)c3)cs2)CC1, the growth is reported as 94.3%. Work on O=C(c1ccccc1)c1c(/C=C/c2ccc(Cl)cc2)nc2ccccc2c1/C=C/c1cccs1 yielded a growth of 103%. In the case of COC(=O)[C@]12CC[C@@H](C)[C@H](C)[C@@H]1C1=CC[C@@H]3[C@@]4(C)C(C=O)=C[C@@](C)(COS(C)(=O)=O)C4[C@H](O)C[C@@]3(C)[C@]1(C)CC2 (stereo not given in full), the growth is reported as -60.7% (active). C=C(C)[C@@H]1CC=C2c3sc(-c4ccc(C)cc4)nc3C[C@@H](C)[C@]2(C)C1 showed a growth of 105%. Work on CNC(=O)c1cc(Oc2ccc3nc(Nc4ccc(Cl)c(C(F)(F)F)c4)ccc3c2)ccn1 yielded a growth of 75.9%. With Cc1c(C(=O)N[C@@H](Cc2ccccc2)C(=O)C(=O)NCCc2ccccc2)[nH]c2ccccc2c1=O the growth was 111%. Work on COc1cc2nc(Cl)nc(Nc3ccc(S(=O)(=O)Nc4nccs4)cc3)c2cc1OC yielded a growth of 102%. Work on O=C(NCCc1ccc(O)c(O)c1)C12CC3CC(CC(C3)C1)C2 yielded a growth of 66.7%. For N#Cc1c(-c2ccccc2)cc(-c2ccc(Nc3nc(Nc4ccc(F)cc4)nc(Nc4ccc(F)cc4)n3)cc2)nc1N, the growth was 79.7%. CC1OC(O[C@H]2/C=C/C=C/C=C/C=C/C=C/C=C/C=C/[C@H](C)[C@@H](O)[C@@H](C)[C@H](C)OC(=O)CC(O)CC(O)CCC(O)C(O)CC(O)C[C@]3(O)C[C@H](O)C(C(=O)O)C(C2)O3)C(O)[C@H](N)C1O (stereo not given in full) showed a growth of 57.6%. O=[N+]([O-])c1ccc(Sc2cccc[n+]2[O-])c2nonc12 was tested, and the growth was 92.9%. N#CCN1C(=O)C2C3=C(CCCC3)SC2N=C1CN1CCCC1 (stereo not given) gave a growth of 83.5%. In the case of COc1cc(CCC[P+](c2ccccc2)(c2ccccc2)c2ccccc2)cc2c1OCO2, the growth is reported as 6.71% (active). COc1ccc(OC)c2c1[nH]c(=O)c1c3ncccc3cn21 was tested, and the growth was 65.6%. COc1ccc(C2=Nc3c(N)ncnc3NC(c3ccc4c(c3)OCO4)C2)cc1 (stereo not given) showed a growth of 57.6%. Work on O=[N+]([O-])c1ccc(N2c3ccncc3Sc3ccncc32)cc1 yielded a growth of 93.8%. For COc1ccc(-c2c(N)n[nH]c2-c2ccc(Cl)cc2O)cc1OC, the growth was 78.7%. With O=C(Nc1ccc(Cl)cc1)Nc1ccc(Cl)c(C(F)(F)F)c1 the growth was 3.63% (active). Work on COC(=O)c1c2c(c[n+]([O-])c1C)C(=O)C=CC2=O yielded a growth of 58.5%. Compound O=C(O)CN1C(=O)CCC1=O has a growth of 118%. CC(C)(C)c1ccc(/C=C/C(=O)Nc2ccc(O)cc2)cc1 was tested, and the growth was 94.6%. With N=C1CCC(=N)c2c1c(O)c1ccccc1c2O the growth was 117%. Work on COc1cc(/C=N/NC(=O)Cn2c(C(C)C)nc3ccccc32)ccc1O yielded a growth of 105%.

— PubChem BioAssay (NCI)
